Assay outcomes deposited in PubChem BioAssay by Sanford-Burnham Center for Chemical Genomics.
Compounds with a hit are over-represented: about 2.6% of the library has one in this group of screens.
MLLE-PAM2 inh: inhibitors of microRNA-mediated deadenylation, human PABP1 MLLE binding | 360,000 tested, 0.36% active | GST-MLLE / FITC-PAM2 fluorescence polarization | inhibition, % at 20 µM; in the data active = inhibition above about 35%, passing the limit was not always enough
PABP polyA inh: PABP-poly(A) binding inhibition | PABP-poly(A) RNA binding, fluorescence polarization | calls only at 35 µM | 290,000 tested, 1% active;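 note: calls also rest on retests at 20 µM and on dose response follow-up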
PHOSPHO1 inh: blocks human PHOSPHO1 phosphatase activity | Q8TCT1 | recombinant PHOSPHO1, absorbance phosphatase assay | inhibition, % at 13.3 µM | 290,000 tested, 1.1% active; in the data active = inhibition above about 60%
eIF4H inh: inhibitors of RNA binding by human eIF4H | Q15056 | eIF4H fluorescence polarization binding assay | inhibition, % at 35 µM | 290,000 tested, 0.94% active | AID 2012;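 note: calls also rest on retests at 20 µM and on dose response follow-up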
A3A deaminase: human APOBEC3A DNA deaminase inhibition; P31941; inhibition, % at 20 µM; recombinant A3A, FAM/TAMRA ssDNA deamination fluorescence; 330,000 tested, 0.41% active;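 active = at least 40% inhibition at 20 µM here, with at most 30% in a related deaminase screen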
Target sequence (P31941 whole entry, looked up): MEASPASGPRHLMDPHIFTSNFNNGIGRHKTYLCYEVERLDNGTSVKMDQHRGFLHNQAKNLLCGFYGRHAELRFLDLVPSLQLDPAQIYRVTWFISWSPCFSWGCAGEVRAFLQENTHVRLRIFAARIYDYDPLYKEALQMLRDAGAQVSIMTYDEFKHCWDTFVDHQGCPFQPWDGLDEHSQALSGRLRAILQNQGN
A3G deaminase: blocks human APOBEC3G single-stranded DNA deamination; Q9HC16; recombinant A3G, ssDNA deamination FAM/TAMRA fluorescence; inhibition, % at 20 µM; 330,000 tested, 0.28% active; AID 493012;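 active = inhibition of at least 40% at 20 µM, with no more than 30% in the related APOBEC3A deaminase screen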
A3A conf: confirmation of human APOBEC3A DNA deaminase inhibitors; shares compounds with A3A deaminase; recombinant A3A, ssDNA deaminase UDG fluorescence assay; inhibition, % at 20 µM; 1,400 tested, 63% active; AID 493151;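 active = inhibition reaching a set limit, 80% of the first screen's cutoff, at 20 µM in any replicate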
UDG A3A counter: UDG inhibition in APOBEC3A counter-screen; shares compounds with A3A deaminase; UDG counterscreen, FAM/TAMRA uracil oligo fluorescence; inhibition, % at 20 µM; 1,000 tested, under 10 active; AID 504714
Of the large screens only hits and unclear results are named; the others gave an inactive call (follow-up assays come after a bar, where shown). Unless noted, the rule behind the calls is not given here.

CSCCC(NC(=O)c1ccco1)C(=O)Nc1ccc(C)c(S(=O)(=O)N2CCOCC2)c1 (stereo not given)	none (no result: PABP polyA inh, PHOSPHO1 inh, eIF4H inh)
CCn1c(SCC(=O)N2CCc3ccccc32)nnc1-c1ccncc1	A3A deaminase 49 | A3A conf inactive
CCN(CC)c1ccc(NC(=O)CSc2nc(C)cc(=O)[nH]2)cc1	none
Cc1ccc(NC(=O)COc2ccccc2C(N)=O)cc1S(=O)(=O)N1CCCCCC1	none (no result: PABP polyA inh, PHOSPHO1 inh, eIF4H inh)
CCc1nc2ccc(C(=O)N3CCN(c4ccccc4)CC3)cn2c1N(CCC(C)C)CCN(C)C	none (no result: PABP polyA inh, PHOSPHO1 inh, eIF4H inh, A3A deaminase, A3G deaminase)
CC(OC(=O)c1cccc([N+](=O)[O-])c1)C(=O)NCc1ccc2c(c1)OCO2 (stereo not given)	A3A deaminase 49 | A3A conf inactive | UDG A3A counter inactive
O=C(NCc1ccc2c(c1)OCO2)C1CCCN1S(=O)(=O)c1ccc(F)cc1 (stereo not given)	A3A deaminase 55 | A3A conf inactive | UDG A3A counter inactive
Cc1[nH]c(=O)c(C#N)c(C)c1CCC(=O)NCc1ccc(Cl)cc1	A3A deaminase 71 | A3A conf inactive | UDG A3A counter inactive
COc1cccc(NC(=O)C2CCCCC2)c1	none
Cn1c(SCC(=O)NNC(=O)c2ccccc2)nnc1C1CC1	none
c1cc[n+](CCC[n+]2ccccc2)cc1	A3A deaminase 71 (no result: PABP polyA inh, eIF4H inh) | A3A conf 88 | UDG A3A counter inactive
CCOC(=O)C1CCN(Cc2c(O)ccc3ccccc23)CC1	none
O=S(=O)(O)c1cc(O)c2c(O)c(N=Nc3cc(Cl)ccc3O)c(S(=O)(=O)O)cc2c1	PABP polyA inh active, eIF4H inh 80, A3A deaminase 91 | A3A conf 90 | UDG A3A counter inactive
CCn1c(C)[n+](CC(O)COCC2CC=CCC2)c2ccccc21 (stereo not given)	PHOSPHO1 inh 104, A3A deaminase 66 (no result: PABP polyA inh, eIF4H inh) | A3A conf 75 | UDG A3A counter inactive
CCOc1ccc2oc(C(=O)NCc3ccccc3CN3CCCC3)c(C)c2c1	none (no result: PABP polyA inh, PHOSPHO1 inh, eIF4H inh)
O=C(Nc1nc2c(s1)CCCC2)C1CCCN1C(=O)c1cccs1 (stereo not given)	PHOSPHO1 inh 95, A3A deaminase 54 | A3A conf 46 | UDG A3A counter inactive
Cc1c(C(=O)OCC[N+]2(C)CCCCC2)oc2ccccc12	PABP polyA inh active, A3A deaminase 76.7 | A3A conf 76.9 | UDG A3A counter inactive
Cc1cc(C)c(S(=O)(=O)NCc2cccnc2)c(C)c1	none
CCN1CCN(c2ccc(S(=O)(=O)N3CCCCC3)cc2NC(=O)/C=C/c2ccc([N+](=O)[O-])cc2)CC1	A3A deaminase 40 (no result: PABP polyA inh, PHOSPHO1 inh, eIF4H inh) | A3A conf inactive
Cn1c(-[n+]2c(-c3ccccc3)cc(-c3ccccc3)cc2-c2ccccc2)nc2cc([N+](=O)[O-])ccc21	A3A deaminase 46 | A3A conf 56 | UDG A3A counter inactive
COc1ccc(Cn2cc(Cn3c4ccccc4c(=O)n3C(C)C)nn2)cc1	none (no result: PABP polyA inh, PHOSPHO1 inh, eIF4H inh, A3A deaminase, A3G deaminase)
CCCn1c(/C=C/c2cc[n+](C)cc2)nc2ccccc21	PABP polyA inh active, A3A deaminase 57 | A3A conf 62
CCNC(=O)C1CCCN(C(=O)c2ccc(F)c(Cl)c2)CC1 (stereo not given)	none (no result: PABP polyA inh, PHOSPHO1 inh, eIF4H inh, A3A deaminase, A3G deaminase)
O=C(COC(=O)c1ccccc1SCC(=O)N1CCCC1)NCc1ccc(F)cc1	none (no result: PABP polyA inh, PHOSPHO1 inh, eIF4H inh, A3A deaminase, A3G deaminase)
O=c1c2c3c(sc2n(CCN2CCCC2)c(=O)n1Cc1ccco1)CCCCC3	none
CCc1n(CC(O)COCC2CC=CCC2)c2ccccc2[n+]1C (stereo not given)	A3A deaminase 62 | A3A conf 70 | UDG A3A counter inactive
Cn1c(SCC(=O)Nc2ccc3c(c2)oc2ccccc23)nnc1-c1ccccc1	A3A deaminase 46 | A3A conf 60 | UDG A3A counter inactive
COc1ccc(NS(=O)(=O)c2ccc(S(=O)(=O)N(C)C)cc2)cc1S(N)(=O)=O	A3A deaminase 77 | A3A conf inactive | UDG A3A counter inactive
CC(=O)c1c(COC(=O)c2cccnc2)nc2ccccc2[n+]1[O-]	PABP polyA inh active, PHOSPHO1 inh 88, A3A deaminase 58 | A3A conf 76 | UDG A3A counter inactive
COc1ccc(-c2nc3oc4cc(OC)ccc4c(=O)c3c(=O)n2Cc2ccco2)cc1	none
COc1ccc2nc(NC(=O)Cn3cnc4ccccc4c3=O)sc2c1	A3A deaminase 43 | A3A conf inactive
O=C(Nc1nnc(SCC(=O)N2CCCCC2)s1)c1ccccc1F	none
